{"source": "the supplement of paper PMC6555819"}
{"tested_on": "PPARg:RXRa IVT, anti-PPARg (NR concentration 270 nM, RXRa partner concentration 90 nM)", "assay": "PBM binding z-score (relative to random genomic background probes); higher = stronger binding; sequences stand for … in GC…GCGATTGACAGCGTAGAATGAAGG", "summary_of_the_method": "(§1)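 Each nuclear receptor dimer, without ligand, was incubated for 1 h on custom Agilent 4×180K protein-binding microarrays. Binding was detected with antibodies against each partner (one per run), and scanned fluorescence was regression-normalized. The binding z-scores are referenced to random human genomic background probes.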"}
{"sequence": "CCTACTGGGCCATTCAGAGGTCAGTGATCATATG", "PBM binding z-score": 3.89}
{"sequence": "CCTCGGAGGACAACAGGAGGTTAGAGCTGCCAGA", "PBM binding z-score": -0.491}
{"sequence": "TGAATCAGGTTAAAGATCAGGGAACGTGGCGTCG", "PBM binding z-score": 3.33}
{"sequence": "CGTCCATGGTCAGCAGGTCAGTGAAAGCGACGTG", "PBM binding z-score": 0.518}
{"sequence": "GCGACTGGGGCCAAGCAGGTTACCATAAGGTTGG", "PBM binding z-score": -0.0452}
{"sequence": "CTGGAAAGGTCGGTTGAGGTGAGTATACGGATAA", "PBM binding z-score": 0.957}
{"sequence": "TCATATAGGTAAAGGTCAAAGTCGAACGATATGA", "PBM binding z-score": 5.4}
{"sequence": "ACAGACAGGTGATGGAGGTAACTCAGGCTATCAT", "PBM binding z-score": 0.744}
{"sequence": "TTACCAAGGTGAGCTGAGGACGTTGATCCAACTC", "PBM binding z-score": 1.36}
{"sequence": "TCTAGTTGGTCAAAGGTCACACACTCGAAATGCG", "PBM binding z-score": 6.56}
{"sequence": "ACTAGCAGGCCAAGGGTAACTCAAGATTAGTCCG", "PBM binding z-score": 1.67}
{"sequence": "CGTCCCAGGTCAAAGGTCAGTGAAGAGATGACGG", "PBM binding z-score": 5.97}
{"sequence": "GCGACTAGGGCAAAGCAGGTTACCATAAGGTTGG", "PBM binding z-score": 4.23}
{"sequence": "ATCTCTAGGCAACCAAGTTCAGTGAATGCCGAAC", "PBM binding z-score": 0.547}
{"sequence": "GCATATAGGAAATACAAGGTGAAAGTCCGATTGT", "PBM binding z-score": 0.645}
{"sequence": "ATCTCTAGGTAACCAAGTTCAGTTAATGCCGAAC", "PBM binding z-score": 3.16}
{"sequence": "GCGACTGGGGCAAAGCAGGGTACCATAAGGTTGG", "PBM binding z-score": 3.24}
{"sequence": "CTACCAAGGTGAACAAGGTTGTTGATTACTATTC", "PBM binding z-score": 2.42}
{"sequence": "CCTGCTAGGTCAATTGTCAGCTAAAGCAGCTCGC", "PBM binding z-score": 3.14}
{"sequence": "GCTCGGAGGACAAGGTCATAGCTTTGTCCGTAGA", "PBM binding z-score": 1.58}
{"sequence": "ACTCGGAGGAAAAAGGTCAGAGCTACGCCAGTGA", "PBM binding z-score": 1.1}
{"sequence": "TCTCGGAGGACACGAAGGTCAGAGCGTTCCAGAG", "PBM binding z-score": 1.49}
{"sequence": "GGAACGATGGCAAAGTTGATAGCATCTGTCGACG", "PBM binding z-score": -0.327}
{"sequence": "CCTATTAGTTGACCATAAGGGCAACCAAAGCTCG", "PBM binding z-score": 0.63}
{"sequence": "TCATATAGGTAAATGCTAGCTGAAAGTCCGATCT", "PBM binding z-score": 1.89}
{"sequence": "GCTAGCAGGCCATTTGGGTCACTCATTGACGGGC", "PBM binding z-score": 1.84}
{"sequence": "GGAACGGGGGCAAAGTTGATAGCATCTGTCGACG", "PBM binding z-score": 6.45}
{"sequence": "TTACCAAGGTGAGCTGAGGTCGTTGGTCCAACTC", "PBM binding z-score": 1.75}
{"sequence": "CCTTGGAGGACAGAAGGTCAGAGCTGTCCGCTTT", "PBM binding z-score": 1.17}
{"sequence": "CGATCTAGGTCAGAACAGGACAGTGAAGGATGAT", "PBM binding z-score": 6.77}
{"sequence": "TAGCCTAGGTCATGCGCGCCAGTATAGTGTCGGC", "PBM binding z-score": 3.17}
{"sequence": "GCTGCTAGGTCAGCTTGGTCAGCTAACGGGTACG", "PBM binding z-score": 2.46}
{"sequence": "ACTATTAGTTTAGACGAGGGCAACCGATAGGTTG", "PBM binding z-score": 0.402}
{"sequence": "TCTTGTAGATCAGCAGGAGGTTAAGAAAGATCGA", "PBM binding z-score": 0.727}
{"sequence": "GCTAGCAGGCCATTGGGGTCACTCAATGACGGGC", "PBM binding z-score": 2.42}
{"sequence": "ACAGACAGGTGAAGAAGGTAACTCAGGCTATCAT", "PBM binding z-score": 0.733}
{"sequence": "TCTTGTAGATCACAGGTTAAGAAAGCCGAAGCCT", "PBM binding z-score": 1.8}
{"sequence": "CCTAGTTGGTCAAGGTCACACACGCTATAGGTAC", "PBM binding z-score": 3.52}
{"sequence": "TAGCCTAGGTCATTCAGGGTCCAGTATAGAAAGC", "PBM binding z-score": 2.74}
{"sequence": "CAAACTAGGTCAGGAGGTCAAAGTCCGCTTCCCG", "PBM binding z-score": 8.07}
{"tested_on": "PPARg DBDmut:RXRa IVT, anti-PPARg (DBD mutation: PPARg1 K132A/R137A, NR concentration 270 nM, RXRa partner concentration 90 nM)", "assay": "PBM binding z-score (relative to random genomic background probes); higher = stronger binding; sequences stand for … in GC…GCGATTGACAGCGTAGAATGAAGG", "summary_of_the_method": "as §1"}
{"sequence": "CCTACTGGGCCATTCAGAGGTCAGTGATCATATG", "PBM binding z-score": -0.582}
{"sequence": "CCTCGGAGGACAACAGGAGGTTAGAGCTGCCAGA", "PBM binding z-score": -1.7}
{"sequence": "TGAATCAGGTTAAAGATCAGGGAACGTGGCGTCG", "PBM binding z-score": 0.98}
{"sequence": "CGTCCATGGTCAGCAGGTCAGTGAAAGCGACGTG", "PBM binding z-score": -0.843}
{"sequence": "GCGACTGGGGCCAAGCAGGTTACCATAAGGTTGG", "PBM binding z-score": -0.943}
{"sequence": "CTGGAAAGGTCGGTTGAGGTGAGTATACGGATAA", "PBM binding z-score": -0.556}
{"sequence": "TCATATAGGTAAAGGTCAAAGTCGAACGATATGA", "PBM binding z-score": 2.71}
{"sequence": "ACAGACAGGTGATGGAGGTAACTCAGGCTATCAT", "PBM binding z-score": 0.159}
{"sequence": "TTACCAAGGTGAGCTGAGGACGTTGATCCAACTC", "PBM binding z-score": -0.327}
{"sequence": "TCTAGTTGGTCAAAGGTCACACACTCGAAATGCG", "PBM binding z-score": 2.18}
{"sequence": "ACTAGCAGGCCAAGGGTAACTCAAGATTAGTCCG", "PBM binding z-score": -0.794}
{"sequence": "CGTCCCAGGTCAAAGGTCAGTGAAGAGATGACGG", "PBM binding z-score": 0.207}
{"sequence": "GCGACTAGGGCAAAGCAGGTTACCATAAGGTTGG", "PBM binding z-score": -0.472}
{"sequence": "ATCTCTAGGCAACCAAGTTCAGTGAATGCCGAAC", "PBM binding z-score": 0.416}
{"sequence": "GCATATAGGAAATACAAGGTGAAAGTCCGATTGT", "PBM binding z-score": -0.0022}
{"sequence": "ATCTCTAGGTAACCAAGTTCAGTTAATGCCGAAC", "PBM binding z-score": 2.02}
{"sequence": "GCGACTGGGGCAAAGCAGGGTACCATAAGGTTGG", "PBM binding z-score": -0.359}
{"sequence": "CTACCAAGGTGAACAAGGTTGTTGATTACTATTC", "PBM binding z-score": -0.144}
{"sequence": "CCTGCTAGGTCAATTGTCAGCTAAAGCAGCTCGC", "PBM binding z-score": -0.356}
{"sequence": "GCTCGGAGGACAAGGTCATAGCTTTGTCCGTAGA", "PBM binding z-score": -0.805}
{"sequence": "ACTCGGAGGAAAAAGGTCAGAGCTACGCCAGTGA", "PBM binding z-score": 0.319}
{"sequence": "TCTCGGAGGACACGAAGGTCAGAGCGTTCCAGAG", "PBM binding z-score": -0.71}
{"sequence": "GGAACGATGGCAAAGTTGATAGCATCTGTCGACG", "PBM binding z-score": 0.0385}
{"sequence": "CCTATTAGTTGACCATAAGGGCAACCAAAGCTCG", "PBM binding z-score": 0.3}
{"sequence": "TCATATAGGTAAATGCTAGCTGAAAGTCCGATCT", "PBM binding z-score": 0.625}
{"sequence": "GCTAGCAGGCCATTTGGGTCACTCATTGACGGGC", "PBM binding z-score": -1.26}
{"sequence": "GGAACGGGGGCAAAGTTGATAGCATCTGTCGACG", "PBM binding z-score": 10.3}
{"sequence": "TTACCAAGGTGAGCTGAGGTCGTTGGTCCAACTC", "PBM binding z-score": -0.48}
{"sequence": "CCTTGGAGGACAGAAGGTCAGAGCTGTCCGCTTT", "PBM binding z-score": -1.14}
{"sequence": "CGATCTAGGTCAGAACAGGACAGTGAAGGATGAT", "PBM binding z-score": 1.59}
{"sequence": "TAGCCTAGGTCATGCGCGCCAGTATAGTGTCGGC", "PBM binding z-score": 0.974}
{"sequence": "GCTGCTAGGTCAGCTTGGTCAGCTAACGGGTACG", "PBM binding z-score": -1.08}
{"sequence": "ACTATTAGTTTAGACGAGGGCAACCGATAGGTTG", "PBM binding z-score": 0.0772}
{"sequence": "TCTTGTAGATCAGCAGGAGGTTAAGAAAGATCGA", "PBM binding z-score": 0.985}
{"sequence": "GCTAGCAGGCCATTGGGGTCACTCAATGACGGGC", "PBM binding z-score": -0.918}
{"sequence": "ACAGACAGGTGAAGAAGGTAACTCAGGCTATCAT", "PBM binding z-score": 0.175}
{"sequence": "TCTTGTAGATCACAGGTTAAGAAAGCCGAAGCCT", "PBM binding z-score": 0.9}
{"sequence": "CCTAGTTGGTCAAGGTCACACACGCTATAGGTAC", "PBM binding z-score": 0.555}
{"sequence": "TAGCCTAGGTCATTCAGGGTCCAGTATAGAAAGC", "PBM binding z-score": 0.533}
{"sequence": "CAAACTAGGTCAGGAGGTCAAAGTCCGCTTCCCG", "PBM binding z-score": 2.42}
